Some test systems named below: T-47D breast; BT-549 breast; MDA-MB-435 melanoma; SW-620 colon; MCF7 breast; HCT-116 colon; HCC-2998 colon; KM12 colon.
Holding throughout (test): NCI-60 one-dose screen, 48 h (100 = growth as untreated, 0 = no growth, -100 = all killed)
Common to all, as to details: 10 µM unless noted

Compounds without any hit were thinned out: in the full panel of roughly 83,000, 20% have a hit.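 For each line, cells grew in 96-well plates with the test compound present at a single concentration for 48 hours.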 Unmarked numbers belong to inactive results. The source made the active and inactive calls. How the source made its calls: active means growth percent below 10; inactive means the rest.

Consider `O=C1OC(c2nc3ccccc3s2)=C/C1=C\c1ccc(O)cc1`, for which the growth with T-47D breast was 95.7%; in the experiment on BT-549 breast, 111%; in the experiment on MDA-MB-435 melanoma it was 102%; in the experiment with SW-620 colon it was 94.4%; in the experiment with MCF7 breast, 100%; in the experiment with HCT-116 colon, 99.8%. Moreover, the growth with HCC-2998 colon is 108%; with KM12 colon, 95%.
On to `COc1ccc(OC)c(-c2c(C#N)c(-c3ccc(Cl)cc3)nc3c2c(-c2ccccc2)nn3-c2ccccc2)c1`, for which the growth is 90.3% with T-47D breast; 101% in the experiment on BT-549 breast; 103% in the experiment on MDA-MB-435 melanoma; 98.6% in the experiment on SW-620 colon; 90.7% with MCF7 breast; 93.8% in the experiment on HCT-116 colon. Also, the growth in the experiment with HCC-2998 colon is 108%; with KM12 colon, 99.2%.
Consider `COc1cccc(C(=O)NCCCNc2cc(-c3cn(-c4ccccc4)nc3-c3cccc(OC)c3)ccn2)c1`, for which the growth with T-47D breast is -4.96% (active); with BT-549 breast, 11%; in the experiment on MDA-MB-435 melanoma it was 40.2%; with SW-620 colon, 54.4%; in the experiment on MCF7 breast, 37.5%; in the experiment with HCT-116 colon it was 30.5%. Further, the growth in the experiment on HCC-2998 colon was 61.2%; with KM12 colon, 43.5%.
As to `COc1ccc(-c2nc3c(N)c(CO)c(C)nc3o2)cc1`, the growth in the experiment with T-47D breast was 90.9%; in the experiment with BT-549 breast, 118%; in the experiment with MDA-MB-435 melanoma it was 103%; in the experiment on SW-620 colon, 118%; in the experiment on MCF7 breast, 86.1%; in the experiment on HCT-116 colon it was 103%. Moreover, the growth is 87% in the experiment on HCC-2998 colon and 96.5% in the experiment with KM12 colon.
Consider `COC1=CC(=O)C[C@@H](C)[C@]12Oc1c(Cl)c(OC)cc(OC)c1C2=O`, for which the growth with T-47D breast was 105%; in the experiment on BT-549 breast, 78.3%; in the experiment on MDA-MB-435 melanoma it was 1.96% (active); with SW-620 colon, 81.5%; in the experiment with MCF7 breast, 85.2%; in the experiment with HCT-116 colon, 92.4%. Further, the growth with HCC-2998 colon is 75.5%; with KM12 colon, 65.5%.
For `COc1cc(C(=O)/C=C/c2c(-c3ccc(F)cc3)nc3sc(C)cn23)cc(OC)c1OC`, the growth in the experiment with T-47D breast is 9.38% (active); in the experiment on BT-549 breast it was 15%; in the experiment on MDA-MB-435 melanoma, 3.64% (active); in the experiment on SW-620 colon, 30.6%; with MCF7 breast, 29.5%; in the experiment with HCT-116 colon it was 20.1%. In addition, the values for the growth with HCC-2998 colon and in the experiment with KM12 colon were 68.2% and 10.4%, respectively.
Consider `Cc1ccc(S(=O)(=O)Oc2cc(OS(=O)(=O)c3ccc(C)cc3)cc(OS(=O)(=O)c3ccc(C)cc3)c2)cc1`, for which the growth was 97.8% in the experiment with T-47D breast; 118% in the experiment on BT-549 breast; 96.2% with MDA-MB-435 melanoma; 92.2% in the experiment on SW-620 colon; 104% with MCF7 breast; 103% in the experiment with HCT-116 colon. Besides, the growth in the experiment with HCC-2998 colon was 139%; in the experiment with KM12 colon, 123%.
As for `CCCCCCCCCCCCCCCCCCOc1ccccc1CC(=O)OCCC[N+](C)(C)C`, the growth is 72.3% in the experiment on T-47D breast; 102% with BT-549 breast; 58.3% in the experiment with MDA-MB-435 melanoma; 40% with SW-620 colon; 46.5% with MCF7 breast; 64% in the experiment on HCT-116 colon. The results for the growth in the experiment on HCC-2998 colon and with KM12 colon were 37.2% and 76.1%, respectively.
As to `CCCCCCCOc1c(OC)cc(C2CC(=O)Nc3c2c(C)nn3-c2nc3ccccc3[nH]2)cc1OC` (stereo unspecified), the growth is 11.8% with T-47D breast; 6.89% (active) with BT-549 breast; -27.6% (active) in the experiment on MDA-MB-435 melanoma; 3.05% (active) in the experiment with SW-620 colon; 6.22% (active) with MCF7 breast; 4.4% (active) in the experiment on HCT-116 colon. Also, the values for the growth with HCC-2998 colon and with KM12 colon were 79.2% and 1.11% (active), respectively.
Take `c1ccc(Nc2nc(-c3ccccn3)cs2)nc1`: the growth is 26.4% in the experiment with T-47D breast; 43.9% with BT-549 breast; 30.9% with MDA-MB-435 melanoma; 30.2% in the experiment on SW-620 colon; 14.7% in the experiment with MCF7 breast; 10.3% with HCT-116 colon. The growth in the experiment on HCC-2998 colon was 38.3%; in the experiment with KM12 colon it was 29%.
Take `CCOC(=O)c1c2c(n3ccc(NC(=O)OC(C)(C)C)cc13)C(=O)c1ncccc1C2=O`: the growth with T-47D breast was 5.16% (active); in the experiment with BT-549 breast, -36.7% (active); in the experiment on MDA-MB-435 melanoma, -62.2% (active); with SW-620 colon it was -74.9% (active); in the experiment on MCF7 breast, -72.2% (active); in the experiment with HCT-116 colon, -65.8% (active). Further, the results for the growth with HCC-2998 colon and with KM12 colon were -59.4% (active) and -46.4% (active), respectively.
In the case of `CC(C)C(NC(=O)C1(NC(=O)OCc2ccccc2)CCCC1)C(=O)O` (stereo unspecified), the growth with T-47D breast is 103%; in the experiment on BT-549 breast it was 83.7%; with MDA-MB-435 melanoma, 109%; in the experiment with SW-620 colon, 96.9%; with MCF7 breast it was 105%; in the experiment with HCT-116 colon, 97.6%. For the same molecule, the growth in the experiment with KM12 colon is 111%.
`O=C(CSc1nnc(-c2ccc(NC(=O)c3cccnc3)cc2)o1)N[C@@H](Cc1ccc(O)cc1)C(=O)O`: the growth with T-47D breast is 86%; with BT-549 breast it was 113%; in the experiment with MDA-MB-435 melanoma, 108%; in the experiment with SW-620 colon it was 111%; in the experiment with MCF7 breast it was 105%; in the experiment with HCT-116 colon, 99.6%. The growth is 108% in the experiment on HCC-2998 colon and 110% in the experiment on KM12 colon.
`CCN(CC)Cc1cccc(C(=O)OC)c1`: the growth was 88.3% in the experiment on T-47D breast; 93.1% with BT-549 breast; 101% with MDA-MB-435 melanoma; 101% with SW-620 colon; 90.9% in the experiment with MCF7 breast; 89.9% with HCT-116 colon. Also, the growth with HCC-2998 colon and in the experiment on KM12 colon was 102% throughout.
`O=C1CCC2=C3C4CCCCC4C(=O)C4CCCC(OC2C1)C34` (stereo unspecified): the growth was 46.4% with T-47D breast; 7.09% (active) in the experiment with BT-549 breast; -68% (active) with MDA-MB-435 melanoma; 4.34% (active) in the experiment on SW-620 colon; 12.8% in the experiment on MCF7 breast; -7.43% (active) in the experiment on HCT-116 colon. Besides, in the experiment with KM12 colon, the growth is -2.73% (active).
For the molecule `NS(=O)(=O)c1cnccc1Sc1ccncc1S(N)(=O)=O`, the growth in the experiment on T-47D breast was 57%; in the experiment on BT-549 breast, 96.4%; in the experiment with MDA-MB-435 melanoma it was 106%; with SW-620 colon, 113%; in the experiment on MCF7 breast, 88.9%; with HCT-116 colon, 106%. The growth with HCC-2998 colon was 85.8%; with KM12 colon, 108%.

The record behind these values is PubChem BioAssay (NCI).
